In PubChem BioAssay (NCATS) one finds Potency data, which are given here for 40 compounds.

Records with an inconclusive call do not appear. A call without a number means that no potency is given here. Activity calls are given as the source filed them. Calls follow the shape of the dose curve; as a rule, active = well fitted inhibition curve with a large enough effect; inconclusive = small, poorly fitted or top-dose-only effect; inactive = flat fitted curve, though single readings scatter. Residues, ends and D or L forms follow the SMILES beside them.
Potency is read from the fitted curve at half-maximal effect.

Sequence of Ubiquitin carboxyl-terminal hydrolase 1 (Homo sapiens) (O94782 whole entry, looked up): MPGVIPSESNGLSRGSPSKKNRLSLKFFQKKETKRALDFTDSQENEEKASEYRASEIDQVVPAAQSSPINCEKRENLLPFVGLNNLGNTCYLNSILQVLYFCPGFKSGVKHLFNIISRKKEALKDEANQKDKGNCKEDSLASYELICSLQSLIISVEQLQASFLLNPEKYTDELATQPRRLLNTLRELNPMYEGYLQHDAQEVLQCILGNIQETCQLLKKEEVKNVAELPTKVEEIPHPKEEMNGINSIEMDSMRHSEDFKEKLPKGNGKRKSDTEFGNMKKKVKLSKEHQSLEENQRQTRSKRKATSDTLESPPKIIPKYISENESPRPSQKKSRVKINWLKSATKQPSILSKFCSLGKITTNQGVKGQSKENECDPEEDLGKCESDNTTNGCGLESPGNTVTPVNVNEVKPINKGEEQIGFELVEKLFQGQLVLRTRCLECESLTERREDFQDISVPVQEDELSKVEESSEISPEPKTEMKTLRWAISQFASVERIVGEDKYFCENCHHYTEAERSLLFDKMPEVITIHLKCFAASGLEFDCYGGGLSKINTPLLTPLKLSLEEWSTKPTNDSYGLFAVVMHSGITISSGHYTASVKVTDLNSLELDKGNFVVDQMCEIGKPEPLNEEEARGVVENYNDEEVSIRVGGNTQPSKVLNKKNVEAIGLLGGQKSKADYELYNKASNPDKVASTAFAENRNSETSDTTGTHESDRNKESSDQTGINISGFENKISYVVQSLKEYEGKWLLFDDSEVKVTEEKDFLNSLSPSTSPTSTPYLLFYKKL

The assay has as its target Ubiquitin carboxyl-terminal hydrolase 1 (Homo sapiens) (UniProt O94782). As to the kind of experiment: Inhibitors of USP1/UAF1: Pilot qHTS (AID 504865). Also: nearly all actives have a fitted effect of over 35% in size. The conditions noted are these: purified USP1/UAF1, Ub-rhodamine cleavage fluorescence; series mostly up to 114 µM. The source says:
Deubiquitinating enzymes (DUBs) are a class of enzymes that can cleave isopeptide bond formed between the C-terminal carboxylate of ubiquitin and a lysine side-chain amino group on the target protein. Among them, ubiquitin specific proteases (USPs) constitute the largest DUB family. Human USPs are emerging as promising targets for pharmacological intervention because of their connection to a number of human diseases, including prostate, colon and breast cancer (1, 2), pediatric acute lymphoblastic leukemia (3), and familial cylindromatosis (4). The advantage of inhibiting USPs lies in the potential specificity of therapeutic intervention that can lead to better efficacy and reduce nonspecific side effects.
In a collaboration between the University of Delaware and the NIH Chemical Genomics Center, a high-throughput screen assay was developed to screen for USP1/UAF1 inhibitors. This miniaturized assay has a fluorescent read-out and is used to screen the NIH Molecular Libraries Small Molecule Repository (MLSMR) in order to identify a small molecule that inhibits USP1.
NIH Chemical Genomics Center [NCGC]
NIH Molecular Libraries Probe Centers Network [MLPCN]
Assay Submitter (PI): Zhihao Zhuang, University of Delaware
1. Priolo, C., et al. (2006) The isopeptidase USP2a protects human prostate cancer from apoptosis. Cancer Res 66, 8625-8632
2. Popov, N., et al. (2007) The ubiquitin-specific protease USP28 is required for MYC stability. Nat Cell Biol 9, 765-774
3. De Pitta, C., et al. (2005) A leukemia-enriched cDNA microarray platform identifies new transcripts with relevance to the biology of pediatric acute lymphoblastic leukemia. Haematologica 90, 890-898
4. Kovalenko, A., et al. (2003) The tumour suppressor CYLD negatively regulates NF-kappaB signalling by deubiquitination. Nature 424, 801-805
3 microliters of reagents (buffer in columns 3 and 4 as negative control and 1nM USP1/UAF1 complex in columns 1, 2, and 5-48) are dispensed into Greiner black solid bottom 1536-well assay plates. Compounds are then transferred via Kalypsys pin tool equipped with 1536-pin array (10nl slotted pins, V&P Scientific, San Diego, CA). Following an incubation step of 15 min at room temperature, 1ul of Ub-Rho substrate (150nM final concentration) is added to initiate the reaction. The plates are immediately centrifuged at 1000 rpm for 15 seconds, and subsequently transferred to a ViewLux high-throughput CCD imager (PerkinElmer) wherein kinetic measurements of fluorescence are acquired using 480 nm excitation/540 nm emission filter set (6 reads every 60 seconds, see Table 1). All reagents are diluted in an assay buffer consisting of 50mM HEPES (pH 7.8), 0.5mM EDTA, 0.1 mg/ml BSA, 1mM TCEP, and 0.01% Tween-20.
Background: qHTS replaces the single test concentration by a dilution series.
`CC[C@@H]1O[C@]2(C=C[C@@H]1C)C[C@H]1C[C@H](CC=C(C)[C@@H](O[C@@H]3C[C@H](OC)[C@H](O[C@@H]4C[C@H](OC)[C@H](O)[C@H](C)O4)[C@H](C)O3)[C@@H](C)C=CC=C3CO[C@@H]4[C@@H](O)C(C)=C[C@@H](C(=O)O1)[C@]34O)O2`: the Potency result is “inactive”.

With `c1ccc2cc(C3=NCCN3)ncc2c1`, the Potency result was “inactive”.

With `C[C@@](N)(C(=O)O)c1ccc(C(=O)O)cc1`, the Potency entry is “inactive”.

Consider `NC1(C(=O)O)CCC1`, for which the Potency entry is “inactive”.

`O=C1N=C(O)CN1/N=C\c1ccc(-c2ccc([N+](=O)[O-])cc2)o1`: the Potency result is “inactive”.

Turning to `C#C[C@]1(O)CC[C@H]2[C@H]3CCC4=Cc5oncc5C[C@]4(C)[C@@H]3CC[C@]21C`, the Potency entry was “inactive”.

In the case of `CCOC(=O)[C@H](N)/C=C(\C)CP(=O)(O)O`, the Potency entry was “inactive”.

For the compound `NC(=O)CCCCn1ccc(NC(N)=NCC(F)(F)F)n1`, the Potency result was “inactive”.

For the compound `N[C@@H](Cn1ccc(=O)n(Cc2ccccc2C(=O)O)c1=O)C(=O)O`, the Potency result is “inactive”.

For the compound `O=C(Nc1ccc(C(=O)Nc2ccc(C(=O)Nc3ccc(S(=O)(=O)O)c4cc(S(=O)(=O)O)cc(S(=O)(=O)O)c34)cc2)cc1)Nc1ccc(C(=O)Nc2ccc(C(=O)Nc3ccc(S(=O)(=O)O)c4cc(S(=O)(=O)O)cc(S(=O)(=O)O)c34)cc2)cc1`, the Potency was 39.8 µM (active).

In the case of `CCC(=O)N[C@@H]1CCc2cccc(OC)c2C1`, the Potency result was “inactive”.

For the compound `CC(=O)NCC(=O)N[C@H](CCC(=O)O)C(=O)O` (HELM PEPTIDE1{[ac].G.[dE]}$$$$V2.0), the Potency result was “inactive”.

For the compound `COC(=O)[C@@H]1[C@@H]2C[C@H]3c4[nH]c5ccccc5c4CCN3C[C@@H]2CC[C@@H]1O`, the Potency entry is “inactive”.

With `CCC(=O)O[C@H](CC(=O)O)C[N+](C)(C)C`, the Potency entry was “inactive”.

On to `CC[C@]1(c2ncc[nH]2)Cc2ccccc2O1`, for which the Potency entry was “inactive”.

As to `C[C@H](NC[C@H](O)CP(=O)(O)Cc1ccccc1)c1ccc(Cl)c(Cl)c1`, the Potency entry was “inactive”.

Regarding `O=C(Nc1cc(C(=O)Nc2ccc(S(=O)(=O)O)cc2S(=O)(=O)O)cc(C(=O)Nc2ccc(S(=O)(=O)O)cc2S(=O)(=O)O)c1)Nc1cc(C(=O)Nc2ccc(S(=O)(=O)O)cc2S(=O)(=O)O)cc(C(=O)Nc2ccc(S(=O)(=O)O)cc2S(=O)(=O)O)c1`, the Potency was 1 µM (active).

With `NC(N)=NN=Cc1c(Cl)cccc1Cl`, the Potency result was “inactive”.

For the compound `O=C(O)c1c2ccccc2cc2ccccc12`, the Potency entry is “inactive”.

Take `c1ccc2oc(C3=NCCN3)cc2c1`: the Potency result was “inactive”.

For the compound `CCCn1c(=O)[nH]c2nc(-c3ccc(S(=O)(=O)O)cc3)[nH]c2c1=O`, the Potency entry was “inactive”.

As for `c1ccc(N2CCN(CCCOc3ccc4c(c3)OCO4)CC2)cc1`, the Potency entry was “inactive”.

In the case of `O=C1c2ccccc2C(=O)c2c(NCCc3ccc(O)cc3)ccc(NCCc3ccc(O)cc3)c21`, the Potency result is “inactive”.

In the case of `CN(C)C/C=C(\c1ccc(Br)cc1)c1cccnc1`, the Potency entry was “inactive”.

Consider `N[C@H](C(=O)O)c1ccc(C(=O)O)cc1`, for which the Potency entry is “inactive”.

As for `S=C(Nc1ccccc1)Nc1nccs1`, the Potency entry is “inactive”.

Turning to `C[C@@H](NCc1cc(Br)cc2[nH]c(=O)c(=O)[nH]c12)P(=O)(O)O`, the Potency entry is “inactive”.

Consider `Nc1nc(Nc2ccccc2)nc2c1ncn2[C@@H]1O[C@@H](CO)[C@H](O)[C@H]1O`, for which the Potency entry was “inactive”.

Take `CS(=O)(=O)Nc1c(O)ccc2c1CCC[C@H]2C1=NCCN1`: the Potency result was “inactive”.

With `C[N+](C)(CCCCCC[N+](C)(C)CCCN1C(=O)c2ccccc2C1=O)CCCN1C(=O)c2ccccc2C1=O`, the Potency entry was “inactive”.

On to `COc1ccccc1N1CCN(CCN2C(=O)c3ccccc3C(C)(C)C2=O)CC1`, for which the Potency entry was “inactive”.

On to `N[C@@H]1CCN(O)C1=O`, for which the Potency result is “inactive”.

`O=C(OC1Cc2c(O)cc(O)cc2OC1c1cc(O)c(O)c(O)c1-c1c(C2Oc3cc(O)cc(O)c3CC2O)cc(O)c(O)c1O)c1cc(O)c(O)c(O)c1` (stereo not given): the Potency was 44.7 µM (active).

With `CCCn1c(=O)c2[nH]c(-c3ccccc3)nc2n(CCC)c1=O`, the Potency entry was “inactive”.

For `CCNCCCNCCCCNCCCNCC`, the Potency result is “inactive”.

For the compound `N[C@H](C(=O)O)[C@@H]1[C@@H](C(=O)O)C1(F)F`, the Potency entry was “inactive”.

Regarding `C[C@H](N=C(NC#N)Nc1ccncc1)C(C)(C)C`, the Potency entry is “inactive”.

Turning to `CC(=O)[C@H]1CC[C@H]2C3CC=C4C[C@@H](O)CC[C@]4(C)C3CC[C@]12C` (stereo not given in full), the Potency entry was “inactive”.

Regarding `N[C@@]1(C(=O)O)CN[C@H](C(=O)O)C1`, the Potency entry is “inactive”.

With `COc1cccc(CNc2ccc3nc(-c4ccc(N)cc4)c(OC)n3n2)c1`, the Potency result was “inactive”.
